The source of these data is PubChem BioAssay.

Test [1] can be described thus: binders of probe aFSTL3 on microarray, primary screen, stem cell growth factor project, biochemical, small-molecule microarray, fluorescence 635/667 (AID 1064).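 Note: measures binding of the biotinylated anti-FSTL3 antibody to printed compounds.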 The settings on record: higher = more signal.
Test [2] in a line: binders from COS7 lysate, DM2A8 probe, primary screen, torsin A project, cell lysate, small-molecule microarray, fluorescence 635/667 (AID 1065). The settings on record: higher = more signal, COS7 lysate expressing mutant human TOR1A.
Test [3] in a line: binders of probe aFGF2 on microarray, primary screen, stem cell growth factor project, biochemical, small-molecule microarray, fluorescence 635/667 (AID 1067).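 Note: measures binding of biotinylated aFGF2 protein to printed compounds on slides; z-score merges feature fluorescence and signal-to-noise across triplicate slides.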 The settings on record: higher = more signal.
The nature of test [4]: binders of probe aFGF10 on microarray, primary screen, stem cell growth factor project, biochemical, small-molecule microarray, fluorescence 635/667 (AID 1071).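 Note: score merges 667 nm spot intensity and signal to noise from triplicate slides.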 The conditions noted are these: higher = more signal.
For test [5], the target named is Neurogenic locus notch homolog protein 2 (Homo sapiens) (UniProt Q04721). In words: Notch2 binders on small-molecule microarrays, primary screen, biochemical, small-molecule microarray, 635 nm fluorescence, stem cell growth factors (AID 1073). The settings on record: Notch2 binding, higher = more signal.
For test [6], the target named is Pro-neuregulin-1, membrane-bound isoform (Homo sapiens) (UniProt Q02297). In words: NRG1 binders on small-molecule microarrays, primary screen, psychiatric disease protein project, biochemical, small-molecule microarray, fluorescence 635/667 (AID 1075).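 Note: score combines 667 nm spot fluorescence with signal to noise.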 The conditions noted are these: NRG1 binding, 635 nm fluorescence, higher = more signal.
Test [7] deals with Neuregulin-1 EGF-like domain. In words: binders of neuregulin-1 EGF-like domain, primary screen, biochemical, small-molecule microarray, 635 nm fluorescence (AID 1081).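 Note: binding of the protein to compounds printed on small-molecule microarray slides.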 The settings on record: small-molecule microarray binding, higher = more signal.
Test [8] is described as follows: FRG1 promoter luciferase signal modulators, primary screen, FRG1 inhibition for FSHD, cell-based, C2C12 myotubes, firefly/Renilla luciferase, luminescence (AID 1084). The conditions noted are these: higher = more signal, called active from +8 up or from −8 down.
Test [9] in a line: binders of probe aFST on microarray, primary screen, stem cell growth factor project, biochemical, small-molecule microarray, fluorescence 635/667 (AID 1086).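 Note: score merges 667 nm fluorescence with signal-to-noise of each printed compound spot.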 The conditions noted are these: higher = more signal.
Test [10] can be described thus: binders of probe aHhip on microarray, primary screen, stem cell growth factor project, biochemical, small-molecule microarray, fluorescence 635/667 (AID 1087).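 Note: score merges spot fluorescence at 667nm with spot signal to noise ratio.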 The conditions noted are these: higher = more signal.
In test [11] the test system is PRMT1 (protein arginine N-methyltransferase 1). In words: PRMT1 binders on small-molecule microarrays, primary screen, biochemical, small-molecule microarray, 635 nm fluorescence (AID 1088).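 Note: binding of Prmt1 protein to compounds spotted on small-molecule microarray slides.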 The conditions noted are these: small-molecule microarray binding, higher = more signal.
Test [12] can be described thus: yeast growth modulation, basal conditions, primary screen, YJM789 clinical isolate, OD600, 24 h (AID 1089).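 Note: growth of clinical yeast isolate S. cerevisiae YJM 789 seeded 1000 cells per well; test concentration not given here.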 The settings on record: S. cerevisiae YJM789 growth, higher = more signal, called active from +8 up or from −8 down.
Test [13] in a line: fission yeast growth modulation, primary screen, strain 972, OD600, 24 h, no modulator (AID 1090).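 Note: basal condition with compound alone and no growth modifier present; test concentration not given here.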 The conditions noted are these: S. pombe 972 growth, higher = more signal, called active from +8 up or from −8 down.
A short description of test [14]: S. cerevisiae growth modulation with rapamycin, primary screen, strain BY4716, OD600, 96 h (AID 1091). Note: test concentration not given here. The settings on record: higher = more signal, called active from +8 up or from −8 down.
Test [15] has as its target Torsin-1A-interacting protein 2 (Homo sapiens) (UniProt Q8NFQ8). Description: LULL1 binders on small-molecule microarray, primary screen, cell lysate, human LULL1 lysate, 635/667 nm fluorescence (AID 1092).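 Note: probe is lysate of COS7 cells overexpressing human LULL1; score merges per-feature 667 nm fluorescence with signal-to-noise.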 The settings on record: hLULL1 lysate binding, 635 nm fluorescence, higher = more signal.
Test [16] can be described thus: E. coli growth modulation, two-sided OD650, primary screen, E. coli filamentation project, strain DRC41, 24 h (AID 1093).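 Note: MC1000 strain lacking acrAB efflux and sulA so SOS filamentation is blocked; test concentration not given here.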 The settings on record: OD650, 24 h, higher = more signal, called active from +8 up or from −8 down.
Test [17] can be described thus: small-molecule microarray binders of probe aLefty2, primary screen, biochemical, biotinylated probe, 635/667 nm fluorescence (AID 1094).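 Note: score merges spot fluorescence near 667 nm with spot signal-to-noise ratio.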 The settings on record: higher = more signal.
Test [18] has as its system Noggin (protein binding on small-molecule microarray). Description: Noggin binders on small-molecule microarray, primary screen, biochemical, 635/667 nm fluorescence (AID 1095).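 Note: score merges 667 nm feature fluorescence with signal to noise over triplicate slides.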 The conditions noted are these: 635 nm fluorescence, higher = more signal.
For test [19], the target named is Neurogenic locus notch homolog protein 3 (Homo sapiens) (UniProt Q9UM47). Description: NOTCH3 binders on small-molecule microarray, primary screen, biochemical, 635/667 nm fluorescence (AID 1096). The settings on record: NOTCH3 binding, 635 nm fluorescence, higher = more signal.
A short description of test [20]: small-molecule microarray binders of probe aEGFR, primary screen, biochemical, biotinylated probe, 635/667 nm fluorescence (AID 1097).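 Note: probe is a biotinylated anti-EGFR antibody binding compounds printed on slides; score combines fluorescence near 667 nm and signal to noise of each spot.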 The settings on record: higher = more signal.

Active and inactive are the calls of the source.

Sequence of Neurogenic locus notch homolog protein 2 (Homo sapiens) (Q04721 whole entry, looked up, canonical isoform): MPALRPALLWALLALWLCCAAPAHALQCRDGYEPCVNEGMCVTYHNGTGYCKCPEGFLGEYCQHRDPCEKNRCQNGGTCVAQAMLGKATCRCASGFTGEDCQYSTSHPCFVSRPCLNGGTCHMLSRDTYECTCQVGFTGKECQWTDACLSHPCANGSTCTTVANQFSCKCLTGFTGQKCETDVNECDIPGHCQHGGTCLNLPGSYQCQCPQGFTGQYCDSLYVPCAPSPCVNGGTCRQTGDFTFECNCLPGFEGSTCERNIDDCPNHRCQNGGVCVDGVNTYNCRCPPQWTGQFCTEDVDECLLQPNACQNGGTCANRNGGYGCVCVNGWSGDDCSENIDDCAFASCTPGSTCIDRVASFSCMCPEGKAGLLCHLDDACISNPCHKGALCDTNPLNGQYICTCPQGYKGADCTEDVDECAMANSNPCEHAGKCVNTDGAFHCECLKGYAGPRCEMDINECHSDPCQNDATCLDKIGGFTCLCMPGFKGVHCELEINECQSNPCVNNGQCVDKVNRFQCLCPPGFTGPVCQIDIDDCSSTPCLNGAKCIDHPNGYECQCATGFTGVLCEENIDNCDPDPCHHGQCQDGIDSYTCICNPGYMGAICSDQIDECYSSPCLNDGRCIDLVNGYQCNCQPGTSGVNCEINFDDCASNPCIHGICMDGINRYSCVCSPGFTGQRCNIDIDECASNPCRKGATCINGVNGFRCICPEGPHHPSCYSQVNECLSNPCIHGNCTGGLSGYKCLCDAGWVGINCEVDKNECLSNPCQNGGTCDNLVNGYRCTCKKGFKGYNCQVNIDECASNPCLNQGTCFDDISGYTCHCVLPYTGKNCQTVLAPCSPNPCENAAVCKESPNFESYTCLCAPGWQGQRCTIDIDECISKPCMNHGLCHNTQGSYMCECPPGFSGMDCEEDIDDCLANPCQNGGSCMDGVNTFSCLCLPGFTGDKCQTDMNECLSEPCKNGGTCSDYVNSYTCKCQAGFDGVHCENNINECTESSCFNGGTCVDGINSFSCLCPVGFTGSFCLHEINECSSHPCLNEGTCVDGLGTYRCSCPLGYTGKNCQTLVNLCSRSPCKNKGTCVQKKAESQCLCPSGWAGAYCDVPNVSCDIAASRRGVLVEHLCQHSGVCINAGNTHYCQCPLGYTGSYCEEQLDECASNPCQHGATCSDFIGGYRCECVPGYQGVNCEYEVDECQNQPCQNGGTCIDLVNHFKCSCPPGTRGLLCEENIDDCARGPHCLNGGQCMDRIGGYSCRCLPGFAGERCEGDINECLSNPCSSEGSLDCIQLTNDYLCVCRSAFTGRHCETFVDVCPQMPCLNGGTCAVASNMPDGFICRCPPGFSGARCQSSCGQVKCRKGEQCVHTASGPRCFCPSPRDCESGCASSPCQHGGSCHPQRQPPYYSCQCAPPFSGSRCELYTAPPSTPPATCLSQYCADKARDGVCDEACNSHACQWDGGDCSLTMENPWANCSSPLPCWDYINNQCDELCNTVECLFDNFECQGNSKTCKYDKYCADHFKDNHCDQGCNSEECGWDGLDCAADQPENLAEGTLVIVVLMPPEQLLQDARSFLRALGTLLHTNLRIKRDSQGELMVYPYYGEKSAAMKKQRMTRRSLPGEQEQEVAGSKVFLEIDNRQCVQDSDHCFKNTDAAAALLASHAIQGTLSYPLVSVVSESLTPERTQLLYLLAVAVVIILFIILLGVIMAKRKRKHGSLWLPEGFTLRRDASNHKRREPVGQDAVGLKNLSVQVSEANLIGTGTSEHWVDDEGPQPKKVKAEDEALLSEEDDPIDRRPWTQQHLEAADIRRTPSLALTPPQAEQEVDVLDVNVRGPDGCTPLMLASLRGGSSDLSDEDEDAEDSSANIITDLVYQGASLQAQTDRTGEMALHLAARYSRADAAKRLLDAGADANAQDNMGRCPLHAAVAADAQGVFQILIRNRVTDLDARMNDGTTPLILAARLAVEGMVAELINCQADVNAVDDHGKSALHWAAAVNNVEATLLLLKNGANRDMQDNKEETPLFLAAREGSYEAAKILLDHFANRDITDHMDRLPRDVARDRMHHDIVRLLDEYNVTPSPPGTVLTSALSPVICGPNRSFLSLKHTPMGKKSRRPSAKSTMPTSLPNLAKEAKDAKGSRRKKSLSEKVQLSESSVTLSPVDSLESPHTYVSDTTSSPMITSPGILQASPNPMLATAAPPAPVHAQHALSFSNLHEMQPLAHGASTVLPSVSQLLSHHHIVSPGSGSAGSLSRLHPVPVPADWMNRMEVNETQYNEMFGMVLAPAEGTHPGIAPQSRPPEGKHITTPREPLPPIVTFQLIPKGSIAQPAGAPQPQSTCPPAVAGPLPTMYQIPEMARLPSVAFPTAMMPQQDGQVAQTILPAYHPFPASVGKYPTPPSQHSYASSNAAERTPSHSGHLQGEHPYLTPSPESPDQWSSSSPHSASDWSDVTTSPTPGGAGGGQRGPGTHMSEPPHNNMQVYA
Sequence of Neurogenic locus notch homolog protein 3 (Homo sapiens) (Q9UM47 whole entry, looked up): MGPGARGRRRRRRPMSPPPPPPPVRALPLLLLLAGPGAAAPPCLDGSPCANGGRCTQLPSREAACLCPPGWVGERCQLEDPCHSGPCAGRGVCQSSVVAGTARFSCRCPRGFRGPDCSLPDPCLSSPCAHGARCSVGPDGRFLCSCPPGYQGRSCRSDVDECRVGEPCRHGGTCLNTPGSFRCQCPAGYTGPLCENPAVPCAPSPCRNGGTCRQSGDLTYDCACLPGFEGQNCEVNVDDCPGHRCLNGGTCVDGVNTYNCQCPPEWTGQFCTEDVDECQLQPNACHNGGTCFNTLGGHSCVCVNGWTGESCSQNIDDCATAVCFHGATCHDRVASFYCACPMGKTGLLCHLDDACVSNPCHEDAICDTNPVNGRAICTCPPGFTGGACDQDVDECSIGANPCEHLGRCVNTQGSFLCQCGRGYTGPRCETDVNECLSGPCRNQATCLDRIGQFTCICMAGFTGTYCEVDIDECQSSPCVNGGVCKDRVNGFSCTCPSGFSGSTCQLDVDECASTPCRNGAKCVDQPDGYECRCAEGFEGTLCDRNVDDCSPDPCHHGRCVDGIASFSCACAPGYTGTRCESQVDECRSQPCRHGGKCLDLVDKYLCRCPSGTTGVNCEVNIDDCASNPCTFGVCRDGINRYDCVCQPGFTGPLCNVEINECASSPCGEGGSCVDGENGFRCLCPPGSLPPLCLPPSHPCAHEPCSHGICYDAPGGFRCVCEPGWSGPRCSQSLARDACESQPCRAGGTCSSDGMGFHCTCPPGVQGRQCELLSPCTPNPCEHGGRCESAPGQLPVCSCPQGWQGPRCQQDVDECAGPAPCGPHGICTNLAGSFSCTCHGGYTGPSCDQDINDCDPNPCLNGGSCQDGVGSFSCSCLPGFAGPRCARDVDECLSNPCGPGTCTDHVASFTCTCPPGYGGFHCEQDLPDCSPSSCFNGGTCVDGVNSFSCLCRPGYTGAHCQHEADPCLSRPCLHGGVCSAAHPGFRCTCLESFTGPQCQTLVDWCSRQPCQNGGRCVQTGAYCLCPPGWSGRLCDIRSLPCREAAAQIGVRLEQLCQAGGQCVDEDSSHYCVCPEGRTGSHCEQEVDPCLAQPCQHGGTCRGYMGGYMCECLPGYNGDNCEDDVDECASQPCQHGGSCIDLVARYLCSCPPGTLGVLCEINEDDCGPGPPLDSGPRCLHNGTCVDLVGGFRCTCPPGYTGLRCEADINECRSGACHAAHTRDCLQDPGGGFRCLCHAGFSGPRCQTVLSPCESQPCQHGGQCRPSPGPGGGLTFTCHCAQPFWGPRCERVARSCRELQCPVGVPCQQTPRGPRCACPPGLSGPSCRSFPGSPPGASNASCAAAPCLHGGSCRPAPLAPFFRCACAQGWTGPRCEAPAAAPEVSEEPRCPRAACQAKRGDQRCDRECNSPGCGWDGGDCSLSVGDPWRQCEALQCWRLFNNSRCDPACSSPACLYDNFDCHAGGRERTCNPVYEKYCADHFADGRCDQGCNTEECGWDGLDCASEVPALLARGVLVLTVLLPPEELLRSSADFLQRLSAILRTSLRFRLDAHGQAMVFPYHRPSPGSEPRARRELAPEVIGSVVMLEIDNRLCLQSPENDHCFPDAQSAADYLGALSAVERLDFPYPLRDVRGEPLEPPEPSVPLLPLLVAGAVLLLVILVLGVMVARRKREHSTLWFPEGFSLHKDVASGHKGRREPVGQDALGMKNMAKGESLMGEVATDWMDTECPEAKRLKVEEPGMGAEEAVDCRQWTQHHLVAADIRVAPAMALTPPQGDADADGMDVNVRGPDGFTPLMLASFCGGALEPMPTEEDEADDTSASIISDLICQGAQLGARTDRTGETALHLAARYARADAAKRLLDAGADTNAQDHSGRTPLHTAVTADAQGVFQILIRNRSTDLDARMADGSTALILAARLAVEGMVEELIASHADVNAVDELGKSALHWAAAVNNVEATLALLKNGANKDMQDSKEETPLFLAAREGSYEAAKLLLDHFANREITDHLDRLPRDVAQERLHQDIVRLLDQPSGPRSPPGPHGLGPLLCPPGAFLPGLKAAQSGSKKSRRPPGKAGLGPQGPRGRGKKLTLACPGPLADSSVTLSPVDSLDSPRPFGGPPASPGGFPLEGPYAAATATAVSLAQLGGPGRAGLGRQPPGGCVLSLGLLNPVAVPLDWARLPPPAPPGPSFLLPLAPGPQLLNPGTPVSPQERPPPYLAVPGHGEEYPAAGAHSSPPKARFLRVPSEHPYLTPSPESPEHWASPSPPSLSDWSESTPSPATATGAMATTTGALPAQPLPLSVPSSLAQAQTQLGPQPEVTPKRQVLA

As for `COC(=O)[C@@]1(Cc2ccccc2)[C@H]2c3cc(C(=O)N(C)C)n(Cc4ccc(C(F)(F)F)nc4)c3C[C@H]2CN1C(=O)c1ccccc1`, the composite z-score in [1] is 0.261; in test [2], 0.0724; in test [3], 0.233; in test [4], 0.699; in [5], 1.67; in [6] it was 1.9. Moreover, the composite z-score in [7] was 1.48; in test [9] it was 1.74; in test [10], -0.126; in test [11] it was 0.644; in test [15], 3.69; in test [17] it was 0.348. For the same compound, the figures for the composite z-score in test [18], in test [19] and in [20] were -0.498, 1.03 and 0.228, respectively. Besides, the z-score in test [8] is 0.0597 (inactive); in test [12] it was 1.06 (inactive); in test [13] it was 1.28 (inactive); in [14], 1.67 (inactive); in test [16], -0.755 (inactive).

`CCCN1C(=O)[C@@]2(c3ccc([N+](=O)[O-])cc3)CC(=O)N(CC34CC5CC(CC(C5)C3)C4)[C@@H]2c2ccc(CO)cc21`: the composite z-score in test [1] was 0.402; in [2] it was -0.519; in test [3], -0.165; in [4] it was -0.046; in test [5], -0.421; in [6], 0.0413. Besides, the composite z-score in test [7] was -0.58; in test [9] it was -0.103; in test [10] it was -0.213; in test [11], -0.247; in [15], 0.162; in test [17] it was -0.0099. In addition, the results for the composite z-score in [18], in test [19] and in test [20] were 0.047, -0.184 and 0.142, respectively. In addition, the z-score in test [8] was 0.244 (inactive); in test [12] it was -0.962 (inactive); in test [13], -0.365 (inactive); in [14] it was -1.93 (inactive); in [16] it was -0.19 (inactive).

Regarding `O=C1C2C=CC(C(O)c3cccs3)N(Nc3ccc([N+](=O)[O-])cc3)C2C(=O)N1c1ccccc1` (stereo not given), the composite z-score in test [1] is 0.102; in test [2], -0.0628; in [3], 0.0543; in [4], 0.362; in test [5], 1.19; in [6], 1.67. In addition, the composite z-score in test [7] was 1.23; in test [9], 0.611; in [10], 0.154; in test [11], 0.32; in test [15], 2.98; in [17] it was -0.0636. Besides, the composite z-score is -0.13 in test [18], 0.788 in test [19] and -0.0947 in test [20]. Further, the z-score was 1.05 (inactive) in test [8]; -0.198 (inactive) in test [12]; 1.14 (inactive) in [13]; 1.88 (inactive) in [14]; -0.0849 (inactive) in test [16].

`[N-]=[N+]=Nc1ccccc1[C@H]1OC(c2ccc(OCCCO)cc2)=N[C@@]1(Cc1ccccc1)C(=O)NCC(O)CO` (stereo not given in full): the composite z-score in test [1] amounted to 0.277; in test [2], 0.0899; in test [3], 0.0528; in test [4], 0.231; in test [5], 1.36; in test [6], 1.19. Besides, the composite z-score in [7] was 1.12; in test [9] it was 1.03; in [10], -0.0541; in test [11] it was 1.02; in [15], 3.52; in test [17] it was 0.109. The composite z-score is 0.0821 in test [18], 0.206 in test [19] and -0.0226 in test [20]. The z-score in [8] is 2.22 (inactive); in test [12], -0.858 (inactive); in test [13] it was -1.13 (inactive); in test [14] it was 0.617 (inactive); in [16], 0.824 (inactive).

Consider `CCCC=C(CCC)[C@@H](NC(=O)c1ccc(C(F)(F)F)cc1)c1ccc(C(F)(F)F)cc1`, for which the composite z-score was 0.625 in test [1]; 0.629 in test [2]; 0.171 in test [3]; 0.669 in [4]; 1.57 in test [5]; 1.82 in test [6]. Further, the composite z-score was 0.588 in [7]; 1.04 in test [9]; -0.0965 in test [10]; 1.41 in test [11]; 3.26 in test [15]; 0.315 in test [17]. Also, the composite z-score is -0.0005 in [18], 1.11 in [19] and 0.208 in test [20]. Further, the z-score in test [8] is -4.76 (inactive); in test [12] it was 1.13 (inactive); in [13], 1.17 (inactive); in [14], 1.23 (inactive); in [16] it was -0.35 (inactive).
